Three compounds from PubChem BioAssay (EPA / NIEHS) can be followed below.

Several values for one entry are separate records, joined by “and”; a condition that tells them apart may be missing. Equal entries are not always repeated. Inconclusive results are not listed. Some structures have more than one record in an assay (separate samples or runs), and their calls can disagree. Activity calls are given as the source filed them. How the source made its calls, unless noted: active means hit-call score of the fitted dose curve at least 0.9, where 1 is the maximum; inactive means score below 0.9.

Read-out in test [1]: sulfotransferase 2A1 (SULT2A1), SULT2A1 (gene 6822)
Briefly: LTEA_HepaRG_SULT2A1: Life Technologies and Expression Analysis (LTEA) Assay for sulfotransferase 2A1 (SULT2A1) using HepaRG (AID 2283531). Conditions: mRNA level, 48 h; actives raise or lower the signal. The method in brief:
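Gene-expression endpoint in a human liver cell line: SULT2A1 mRNA change after 48 h chemical treatment, curves fitted in both directions relative to 0.5% DMSO vehicle. Concentrations spanned eight half-log steps from 100 uM.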

Read-out in test [2]: Transforming Growth Factor (TGFA), TGFA (gene 7039)
Briefly: LTEA_HepaRG_TGFA: Life Technologies and Expression Analysis (LTEA) Assay for Transforming Growth Factor (TGFA) using HepaRG (AID 2283532). To be noted: mRNA level, 48 h; actives raise or lower the signal. The essentials: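 Differentiated human HepaRG cells, plated 48 h then switched to serum-free induction medium, were exposed in duplicate for 48 h to 8-point half-log series from 100 uM in 0.5% DMSO. TGFA mRNA measured by qRT-PCR, normalized to ACTB/GAPDH/POLR2A, bidirectional fit versus DMSO.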

Read-out in test [3]: Transforming Growth Factor (TGFB1), TGFB1 (gene 7040)
Briefly: LTEA_HepaRG_TGFB1: Life Technologies and Expression Analysis (LTEA) Assay for Transforming Growth Factor (TGFB1) Transporter using HepaRG (AID 2283533). To be noted: mRNA level, 48 h; actives raise or lower the signal. The essentials:
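Eight-point concentration-response (max 100 uM, half-log) in HepaRG under serum-free induction conditions, 48 h. TGFB1 mRNA by qRT-PCR, housekeeping-normalized.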

Read-out in test [4]: Tumor necrosis factor receptor 1 (TNFRSF1A), TNFRSF1A (gene 7132)
Briefly: LTEA_HepaRG_TNFRSF1A: Life Technologies and Expression Analysis (LTEA) Assay for Tumor necrosis factor receptor 1 (TNFRSF1A) using HepaRG (AID 2283535). To be noted: mRNA level, 48 h; actives raise or lower the signal. The method in brief: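 Assay uses 48 h chemical treatment of differentiated HepaRG monolayers, tested in duplicate at eight concentrations from 100 uM downward in 0.5% DMSO. mRNA is normalized to ACTB, GAPDH and POLR2A, with induction or suppression fitted relative to vehicle.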

Read-out in test [5]: Thyroid Hormone Responsive (THRSP), THRSP (gene 7069)
Briefly: LTEA_HepaRG_THRSP: Life Technologies and Expression Analysis (LTEA) Assay for Thyroid Hormone Responsive (THRSP) using HepaRG (AID 2283536). Conditions: mRNA level, 48 h; actives raise or lower the signal. The method in brief:
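Differentiated human HepaRG cells were exposed in duplicate for 48 h in serum-free induction medium to eight concentrations (top 100 uM, half-log steps, 0.5% DMSO). Expression was quantified by TaqMan qRT-PCR, normalized to ACTB, GAPDH and POLR2A, with bidirectional fitting against DMSO.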

Read-out in test [6]: Cellular tumor antigen p53 (Homo sapiens) (UniProt P04637)
The experiment in a line: LTEA_HepaRG_TP53: Life Technologies and Expression Analysis (LTEA) Assay for Tumor Protein P53 (TP53) using HepaRG (AID 2283537). Conditions: mRNA level, 48 h; actives raise or lower the signal. The method in brief:
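Differentiated HepaRG cells in serum-free induction medium exposed 48 h in duplicate to 8 half-log concentrations, top 100 uM, 0.5% DMSO. TP53 mRNA by TaqMan qRT-PCR (Fluidigm), normalized to ACTB, GAPDH, POLR2A; fitted bidirectionally versus DMSO.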

Read-out in test [7]: UDP glucuronosyltransferase (UGT1A1), UGT1A1 (gene 54658)
Briefly: LTEA_HepaRG_UGT1A1: Life Technologies and Expression Analysis (LTEA) Assay for UDP glucuronosyltransferase (UGT1A1) using HepaRG (AID 2283538). To be noted: mRNA level, 48 h; actives raise or lower the signal. The method in brief: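 Readout is UGT1A1 transcript level by qRT-PCR, normalized to three housekeeping genes, after 48 h chemical treatment of HepaRG cells. Concentrations ran from 100 uM down in half-log steps with 0.5% DMSO, and gain or loss relative to DMSO was fitted.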

Read-out in test [8]: UDP glucuronosyltransferase (UGT1A6), UGT1A6 (gene 54578)
The experiment in a line: LTEA_HepaRG_UGT1A6: Life Technologies and Expression Analysis (LTEA) Assay for UDP glucuronosyltransferase (UGT1A6) using HepaRG (AID 2283539). To be noted: mRNA level, 48 h; actives raise or lower the signal. The essentials: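 Measures mRNA change in HepaRG hepatic cells exposed 48 h to chemicals (eight-point, maximum 100 uM, 0.5% DMSO vehicle) in serum-free induction medium. Expression normalized to endogenous controls; DMSO served as negative control and baseline.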

Read-out in test [9]: X-box binding protein 1 (XBP1), XBP1 (gene 7494)
The experiment in a line: LTEA_HepaRG_XBP1: Life Technologies and Expression Analysis (LTEA) Assay for X-box binding protein 1 (XBP1) using HepaRG (AID 2283540). Conditions: mRNA level, 48 h; actives raise or lower the signal. The method in brief: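 Eight concentrations (half-log, highest 100 uM, 0.5% DMSO) tested in duplicate on HepaRG cells over 48 h in serum-free induction medium; qRT-PCR of XBP1 normalised to ACTB, GAPDH, POLR2A.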

A short description of test [10]: LTEA_HepaRG_LDH_cytotoxicity: Cytotoxicity Assessment in the Life Technologies and Expression Analysis (LTEA) Assay (AID 2283563; active means hit-call score of the fitted dose curve at least 0.9, where 1 is the maximum;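 on AC50: LDH activity released into spent culture medium as a marker of cell death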). The method in brief:
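Spent-medium LDH after 48 h chemical exposure of HepaRG cells in serum-free induction medium; eight concentrations, half-log dilutions from 100 uM, duplicate wells, fitted upward relative to 0.5% DMSO.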

Test [11] is described as follows: ATG_XTT_Cytotoxicity: Cytotoxicity Assessment in the Attagene TRANS-FACTORIAL HepG2 Assay (AID 2283584; active means hit-call score of the fitted dose curve at least 0.9, where 1 is the maximum). The essentials: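 24 h chemical exposure of reporter-transfected HepG2; XTT signal loss vs DMSO indicates cytotoxicity.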
The target of test [12] is Cellular tumor antigen p53 (Homo sapiens) (UniProt P04637). The experiment in a line: TOX21_p53_BLA_p2_ratio: Tox21 HCT-116 p53 Agonism Beta-lactamase Assay, Ratio, Phase 2 (AID 2283592; active means hit-call score of the fitted dose curve at least 0.9, where 1 is the maximum). The essentials:
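Human colon HCT116 cells with an inducible p53 beta-lactamase reporter are exposed to test chemicals for 16 h at 37C. Reporter induction is read as the 460/530 nm emission ratio after CCF4-AM loading, normalized to DMSO.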

A short description of test [13]: TOX21_p53_BLA_p3_viability: Viability Assessment in the Tox21 HCT-116 p53 Agonism Beta-lactamase Assay, Phase 3 (AID 2283593; active means hit-call score of the fitted dose curve at least 0.9, where 1 is the maximum;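 further: cells exposed to compound for 16 h before reading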). The essentials: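 HCT-116 cells (4000/well) rested 5 h at 37C, then got DMSO compounds by pin tool (217-fold dilution) for 16 h at 37C, 5% CO2. After the bla read, CellTiter-Glo was added and luminescence read at 30 min, room temperature.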

The target of test [14] is Cellular tumor antigen p53 (Homo sapiens) (UniProt P04637). Briefly: TOX21_p53_BLA_p3_ratio: Tox21 HCT-116 p53 Agonism Beta-lactamase Assay, Ratio, Phase 3 (AID 2283596; active means hit-call score of the fitted dose curve at least 0.9, where 1 is the maximum). The method in brief:
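HCT116 p53-bla cells (4000/well) given compound in DMSO (217-fold dilution) after 5 h, incubated 16 h at 37C. CCF4-AM substrate 2 h at room temperature; 460/530 nm emission ratio, gain fitted against DMSO.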

Test [15] can be described thus: TOX21_p53_BLA_p4_viability: Viability Assessment in the Tox21 HCT-116 p53 Agonism Beta-lactamase Assay, Phase 4 (AID 2283597; active means hit-call score of the fitted dose curve at least 0.9, where 1 is the maximum;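 further: hits lower the luminescence signal meaning cytotoxicity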). The essentials:
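Luminescent ATP readout (CellTiter-Glo, 30 min, room temperature) in the same wells as the p53 bla ratio. HCT116 cells were treated for 16 h at 37C with DMSO-dissolved compounds.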

Test [16] addresses Cellular tumor antigen p53 (Homo sapiens) (UniProt P04637). The experiment in a line: TOX21_p53_BLA_p5_ratio: Tox21 HCT-116 p53 Agonism Beta-lactamase Assay, Ratio, Phase 5 (AID 2283599; active means hit-call score of the fitted dose curve at least 0.9, where 1 is the maximum). The method in brief:
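HCT-116 cells carrying a p53-inducible beta-lactamase reporter were seeded at 4000 cells/well and dosed after 5 h with compound in DMSO (217-fold dilution). After 16 h at 37C, CCF4-AM substrate was added for 2 h, and the 460/530 nm emission ratio was scored as gain-of-signal versus DMSO.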

Test [17] in a line: TOX21_p53_BLA_p5_viability: Viability Assessment in the Tox21 HCT-116 p53 Agonism Beta-lactamase Assay, Phase 5 (AID 2283600; active means hit-call score of the fitted dose curve at least 0.9, where 1 is the maximum). The essentials:
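Seeded cells (4000/well) settle 5 h before compound addition. Plates then incubate 16 h at 37C, receive FRET substrate for 2 h, and finally CellTiter-Glo, with luminescence measured after a 30 min room-temperature incubation.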

Test [18] deals with Cellular tumor antigen p53 (Homo sapiens) (UniProt P04637). Briefly: TOX21_p53_BLA_p4_ratio: Tox21 HCT-116 p53 Agonism Beta-lactamase Assay, Ratio, Phase 4 (AID 2283601; active means hit-call score of the fitted dose curve at least 0.9, where 1 is the maximum). The method in brief: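 HCT116 cells carrying an inducible beta-lactamase reporter were plated at 4000 cells/well, rested 5 h, then exposed to compounds in DMSO (217-fold dilution) for 16 h at 37C. CCF4-AM substrate was loaded 2 h at room temperature; 460/530 nm emission ratio scored gain-of-signal versus DMSO.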
Cellular tumor antigen p53 (Homo sapiens), sequence (P04637 whole entry, looked up): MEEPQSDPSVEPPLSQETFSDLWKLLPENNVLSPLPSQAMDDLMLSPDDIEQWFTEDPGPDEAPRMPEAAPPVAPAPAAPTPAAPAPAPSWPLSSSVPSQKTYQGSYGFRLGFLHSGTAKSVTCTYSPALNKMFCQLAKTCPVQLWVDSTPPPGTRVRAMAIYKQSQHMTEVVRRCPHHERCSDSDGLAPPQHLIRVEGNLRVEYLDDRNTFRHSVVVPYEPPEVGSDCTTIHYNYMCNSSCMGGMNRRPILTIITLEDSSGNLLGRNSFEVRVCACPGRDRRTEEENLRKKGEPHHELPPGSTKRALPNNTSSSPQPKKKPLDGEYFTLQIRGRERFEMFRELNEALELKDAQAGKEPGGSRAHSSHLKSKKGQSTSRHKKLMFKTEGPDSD

As usually defined, the AC50 is the concentration giving half of the maximal activity seen. Consider `CO/C=C(/C(=O)OC)c1ccccc1Oc1cc(Oc2ccccc2C#N)ncn1`, for which the AC50 in [1] is 80.9 µM (active) and 81.2 µM (active) and 94.4 µM (active); in [2] it was 84.4 µM (active) and 81.8 µM (active) and 84.8 µM (active); in test [5] it was 93.2 µM (active) and 80.5 µM (active); in [6] it was 84.8 µM (active) and 83.1 µM (active) and 83 µM (active); in test [7], 88.7 µM (active) and 87.6 µM (active) and 83.3 µM (active); in test [8], 78.4 µM (active) and 80.9 µM (active) and 86.7 µM (active). Besides, the half-maximal activity concentration (AC50) in [10] is 74.8 µM (active) and 77.6 µM (active) and 80.7 µM (active). Moreover, the result in [3], in test [4], in test [5], in test [9], in [11] and in test [12] was inactive. Besides, the outcome in test [13], in test [14], in test [15], in test [16], in [17] and in [18] was inactive.

With `CON(C)C(=O)Nc1ccc(Cl)c(Cl)c1`, the compound was classed as inactive in test [1], in test [2], in test [3], in [4], in test [8] and in test [9]. Besides, the call in [10], in [11], in [12], in [13], in test [14] and in test [15] was inactive. For the same compound, the outcome in test [16], in test [17] and in [18] was inactive. Besides, the AC50 in [5] is 11.4 µM (active); in test [6] it was 69.8 µM (active); in test [7] it was 32.5 µM (active).

For `N#Cc1nn(-c2c(Cl)cc(C(F)(F)F)cc2Cl)c(N)c1S(=O)C(F)(F)F` (stereo not given), the AC50 in test [1] was 50.2 µM (active); in [2] it was 33.2 µM (active); in test [5], 27.3 µM (active); in [6], 32 µM (active); in [7], 37.6 µM (active); in [8] it was 44.8 µM (active). Also, the half-maximal activity concentration (AC50) in [9] was 68.6 µM (active); in [10] it was 34.2 µM (active). Also, the compound was classed as inactive in [3], in [4], in [11], in test [12], in test [13] and in [14]. The result in test [15], in [16], in [17] and in test [18] was inactive.
